Assay outcomes as filed in PubChem BioAssay.
In the library only some 6.3% were active in any assay of this set; here they are far more common.
VP16 counter: VP16 counterscreen qHTS for inhibitors of ROR gamma transcriptional activity; Drosophila S2 Gal4-VP16 UAS-luciferase, luminescence, 20 h; Potency, µM (doses to about 53.6 µM), without a hit: at the top dose activity, negative = inhibition, usual class: inhibitors; 310,000 compounds, 3.5% hits; AID 2546, 2010;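 note: Gal4-VP16 expression switched on by copper sulfate through the metallothionein promoter; % is set by controls: 0 for no effect and ±100 for the full control effect; nearly all actives have a fitted effect of over 50% in size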
ATXN viability: Viability Counterscreen for Primary qHTS for Inhibitors of ATXN expression; AID 651635, 2014; Potency, µM (titrated, usually from 56.7 µM), actives largely listed as cytotoxic; 400,000 compounds, 0.49% hits; S2 cells (HEK-293 line with an ATXN2-luciferase reporter) viability, CellTiter-Fluor protease fluorescence, 24 h; note: nearly all actives have a fitted effect of over 40% in size
TGFb SMAD3 inh: qHTS for Inhibitors of TGF-b; HepG2 CAGA-GFP TGF-b/SMAD3 reporter, GFP fluorescence, 18 h; TGF-beta stimulated, 500 pg/mL final; Potency, µM (titrated, usually from 46.1 µM), inactives show top-dose activity, negative = inhibition, actives largely listed as inhibitors; 410,000 compounds, 1.2% hits; note: % is set by controls: 0 for no effect and ±100 for the full control effect; nearly all actives have a fitted effect of over 65% in size
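TGF-beta reporter screen: HEPG2 CAGA-GFP, 1% FBS, 500 pg/mL TGF-beta final, 18 h; per-cell GFP summed per well; curves fitted and categorized by class.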
HepG2 tox: qHTS for Inhibitors of TGF-b: Cytotox Counterscreen. 410,000 compounds, 0.76% hits. HepG2 CAGA-GFP viability, ATP luminescence, 18 h. Potency, µM (top dose mostly 46.1 µM), for inactives: at the top dose activity change, negative = cytotoxicity, actives largely listed as cytotoxic
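HepG2 CAGA-GFP cells (1000/well, DMEM with 1% FBS) received compound, then TGF-beta at 500 pg/mL final, and were incubated 18 hours at 37 degrees C. Viability was read by CellTiter-Glo luminescence. Media-only wells were set as complete cell-killing and DMSO as no toxicity.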
ATXN2 expr inh: Primary qHTS for Inhibitors of ATXN expression | HEK-293 ATXN2-luciferase reporter, luminescence, 24 h | Potency, µM (top dose mostly 57 µM), inactives show top-dose activity change, negative = inhibition, actives largely listed as inhibitors | 360,000 compounds, 0.72% hits | AID 1745845, 2022; note: % is set by controls: 0 for no effect and ±100 for the full control effect; nearly all actives have a fitted effect of over 55% in size
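ATXN2-luciferase reporter cells (luciferase flanked by upstream and downstream ATXN2 gene portions) were treated 24 h at 37 °C with compounds at up to 57 uM. SteadyGlo luminescence gave expression; GF-AFC fluorescence gave viability.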
RORgamma inh: qHTS for inhibitors of ROR gamma transcriptional activity; 310,000 compounds, 5.4% hits; Potency, µM (titrated, usually from 53.6 µM), without a hit: at the highest dose activity change, negative = inhibition, usual class: inhibitors; Drosophila S2 Gal4-RORgamma UAS-luciferase reporter, 20 h; Nuclear receptor ROR-gamma (Mus musculus), P51450; note: % is set by controls: 0 for no effect and ±100 for the full control effect; nearly all actives have a fitted effect of over 60% in size
Target sequence (P51450 whole entry, looked up, the tested form may be a part): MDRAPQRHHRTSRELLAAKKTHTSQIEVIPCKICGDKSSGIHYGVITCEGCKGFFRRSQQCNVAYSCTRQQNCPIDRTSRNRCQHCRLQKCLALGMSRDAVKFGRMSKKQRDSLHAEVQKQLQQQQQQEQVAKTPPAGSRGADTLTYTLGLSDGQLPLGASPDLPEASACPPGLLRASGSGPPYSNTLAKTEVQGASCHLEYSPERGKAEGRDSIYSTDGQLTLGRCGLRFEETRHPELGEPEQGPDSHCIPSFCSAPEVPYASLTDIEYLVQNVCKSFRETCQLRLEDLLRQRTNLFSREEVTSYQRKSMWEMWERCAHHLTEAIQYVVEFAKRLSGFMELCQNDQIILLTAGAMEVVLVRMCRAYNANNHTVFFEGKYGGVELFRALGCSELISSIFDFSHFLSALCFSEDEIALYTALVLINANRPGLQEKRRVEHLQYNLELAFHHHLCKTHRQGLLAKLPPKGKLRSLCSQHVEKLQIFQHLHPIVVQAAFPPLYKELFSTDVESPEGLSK
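Stably transfected Drosophila Schneider cells are the test system, with ROR gamma fused to Gal4 and luciferase under UAS control; luminescence is read after 20 hr of 700 uM copper sulfate induction at ambient temperature.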
Active calls of the source: *; ! = not active in a repeat; [ ] = dose if it differs, or a comment. Calls come from the whole dose curve; as a rule, active = well fitted curve in the direction sought with a large enough effect; inconclusive = small, poorly fitted or top-dose-only effect, or another doubt; inactive = no such curve, though single readings can be large; an effect the other way counts as inactive or inconclusive. Potency is the fitted concentration of half-maximal effect.

For CC(NC(=O)COC(=O)c1cc(NS(=O)(=O)c2ccc(Cl)c([N+](=O)[O-])c2)ccc1O)C1CC2CCC1C2 (stereo not drawn) the results were VP16 counter 11.2µM*, ATXN viability inactive, TGFb SMAD3 inh inconclusive, HepG2 tox -96.5%, ATXN2 expr inh -32.4% and RORgamma inh inconclusive.
`CC1C/C(=N\NC(=O)c2cccnc2)CC(C)(C)C1` (stereo not drawn) gave VP16 counter 21.8%, ATXN viability inactive, TGFb SMAD3 inh -4.2%, HepG2 tox -1.6%, ATXN2 expr inh -12.4% and RORgamma inh -18.7%.
`CC1(C)CC(=O)c2cnn(-c3nc4ccccc4[nH]3)c2C1` gave VP16 counter inconclusive, ATXN viability inactive, TGFb SMAD3 inh 12.2%, HepG2 tox -38.6%, ATXN2 expr inh 7.3% and RORgamma inh 8.91µM*.
`O=C(O)c1ccc(NC(=O)c2cc(S(=O)(=O)N3CCCCC3)c(Cl)cc2Cl)cc1` gave ATXN viability inactive, TGFb SMAD3 inh 0.2%, HepG2 tox 15.5% and ATXN2 expr inh 4.1%.
`CC(Nc1nc(N2CCCCC2)nc2ccccc12)c1ccccc1` (stereo not drawn) gave VP16 counter -26.4%, TGFb SMAD3 inh inconclusive, HepG2 tox 12.6µM* and RORgamma inh inconclusive.
For O=C(CSc1nnc(CCc2ccccc2)n1-c1ccc(Cl)cc1)c1ccccc1 the results were VP16 counter inconclusive, ATXN viability inactive, TGFb SMAD3 inh inconclusive, HepG2 tox -27.1%, ATXN2 expr inh -3.1% and RORgamma inh 11.2µM*.
`c1ccc2c(c1)OCC(CNc1ncnc3sccc13)O2` (stereo not drawn) gave VP16 counter 0.501µM*, ATXN viability inactive, TGFb SMAD3 inh -23.8%, HepG2 tox -42.3%, ATXN2 expr inh -8.1% and RORgamma inh inconclusive.
COC(=O)Cc1ccc(NC(=S)NCc2ccc(S(N)(=O)=O)cc2)cc1 was read as VP16 counter -2.9%, ATXN viability inactive, TGFb SMAD3 inh 8.2%, HepG2 tox 0.7%, ATXN2 expr inh -19.5% and RORgamma inh -0.1%.
For Cc1cccc(C)c1NC(=O)C1c2ccccc2OCC(=O)N1C1CC1 (stereo not drawn) the results were ATXN viability inconclusive and ATXN2 expr inh 7.4%.
`CCc1ccc(CN(C)Cc2nc(Cc3cccc(C(F)(F)F)c3)no2)nc1` gave VP16 counter inconclusive, ATXN viability inactive, TGFb SMAD3 inh inconclusive, HepG2 tox 6.1%, ATXN2 expr inh 9.1% and RORgamma inh 2.24µM*.
S=C(NCC1CCCO1)Nc1ccc(Cl)c(Cl)c1 (stereo not drawn) was read as VP16 counter inconclusive, ATXN viability inactive, TGFb SMAD3 inh inconclusive, HepG2 tox -23.9% and RORgamma inh 3.55µM*.
`CC(C)CC(N)c1csc(NC(=O)NCCc2ccccc2)n1` (stereo not drawn) gave ATXN viability inactive, TGFb SMAD3 inh -2.9%, HepG2 tox -27.6% and ATXN2 expr inh -11.4%.
CCN(CC(=O)Nc1cc(Cl)ccc1C)C(=O)C1CCCCC1 was read as VP16 counter 14.5%, TGFb SMAD3 inh 43.3%, HepG2 tox 10.5%, ATXN2 expr inh -8.7% and RORgamma inh -7.1%.
For Cc1c(-c2nc(-c3ccc4c(c3)OCO4)no2)nnn1-c1cccc(C(F)(F)F)c1 the results were HepG2 tox -13.7%.
Cc1nn(C)c(NC(=O)c2ccccc2Cl)c1Br was read as VP16 counter 3.8%, ATXN viability inactive, TGFb SMAD3 inh 10.4%, HepG2 tox 5.4%, ATXN2 expr inh -14.7% and RORgamma inh 1.1%.
OC1(c2cccnc2)CCN(Cc2ccc3c(c2)CN(Cc2cccc(F)c2F)CCO3)CC1 was read as ATXN viability inactive.
`C=C1CCC2[C@](C)(CO)C(O)CC[C@]2(C)C1C/C=C1/C(=O)OCC1O` (stereo partly drawn) gave VP16 counter -13.5% and RORgamma inh 12.6µM*.
CCC1(c2ccc(OC)cc2)NC(=O)N(C)C1=O (stereo not drawn) was read as VP16 counter 15.9% and RORgamma inh 5.3%.
For C/C(=N\NC(=O)c1cc(C)[nH]n1)c1cccs1 the results were VP16 counter 10µM*, ATXN viability inactive, TGFb SMAD3 inh 8.7%, HepG2 tox 0.0%, ATXN2 expr inh inconclusive and RORgamma inh 12.6µM*.
`FC(F)(F)c1cccc(NC(=S)NCCc2ccccn2)c1` gave VP16 counter 11.2µM*, ATXN viability inactive, TGFb SMAD3 inh inconclusive, HepG2 tox -29.7%, ATXN2 expr inh -12.0% and RORgamma inh 3.98µM*.
Screening CS[C@H]1SC[C@@H]2C(=O)N(C)[C@H](C(C)C)C(=O)OC[C@H](NC(=O)c3cnc4ccccc4n3)C(=O)N[C@H](C)C(=O)N(C)[C@@H]1C(=O)N(C)[C@H](C(C)C)C(=O)OC[C@H](NC(=O)c1cnc3ccccc3n1)C(=O)N[C@H](C)C(=O)N2C returned ATXN2 expr inh 0.0109µM*.
For COc1ccc(-c2csc(NC(=S)NC(=O)c3ccc4ccccc4c3)n2)cc1OC the results were VP16 counter inconclusive, ATXN viability inactive, TGFb SMAD3 inh 1.1%, HepG2 tox -6.3%, ATXN2 expr inh -14.1% and RORgamma inh 2µM*.
`Oc1c(Br)cc(Br)c2cccnc12` gave VP16 counter -72.3%, ATXN viability inconclusive, TGFb SMAD3 inh inconclusive, HepG2 tox -53.5%, ATXN2 expr inh 22.4µM*! and RORgamma inh 0.282µM*.
For Cc1ccc(NC(=S)NNC(=S)NNc2ccccc2)cc1C the results were ATXN viability inconclusive, TGFb SMAD3 inh -3.9% and HepG2 tox -48.1%.
For O=C(N/N=C/c1ccccn1)c1cccs1 the results were VP16 counter inconclusive, ATXN viability inactive, TGFb SMAD3 inh inconclusive, HepG2 tox -2.5% and RORgamma inh 7.08µM*.
Screening Cc1cccc(NC(=O)N(Cc2nc3ccccc3c(=O)[nH]2)C2CCCC2)c1 returned VP16 counter -3.6%, ATXN viability inactive, TGFb SMAD3 inh -1.3%, HepG2 tox 3.3%, ATXN2 expr inh 30.0% and RORgamma inh -32.7%.
`Cc1ccc(OCc2ccc(C(=O)O)o2)c([N+](=O)[O-])c1` gave VP16 counter -15.4%, ATXN viability inactive, TGFb SMAD3 inh -4.3%, HepG2 tox 4.3%, ATXN2 expr inh -12.7% and RORgamma inh -9.7%.
`CCCCc1ccc(NC(=S)NCc2cccc(OC)c2)cc1` gave VP16 counter 0.3%[10 µM], ATXN viability inactive, TGFb SMAD3 inh inconclusive, HepG2 tox -16.7%, ATXN2 expr inh -16.8% and RORgamma inh 3.55µM*.
